# This is part of a sample that, as a whole, favours compounds with a hit. Of some 79,000 tested, about 15% had one in any assay. Unmarked numbers belong to inactive results. Calls of active or inactive are those of the source. Rule as the data show it: active = growth inhibition above about 70%; inactive = the rest.
# Experiment: NCI Yeast Anticancer Drug Screen. Data for the rad50 strain (AID 155);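 also: 0% = growth of vehicle-only cultures of the same strain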
# Settings: S. cerevisiae rad50 strain growth inhibition; at 50.0 µM; stronger effect = higher value
# In short: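 Cells are treated with compound, grown, and their growth is then scored against vehicle-only cultures of the same repair-deficient yeast strain.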
row,SMILES,growth inhibition
1,O=C1C(=O)C(CCCO)(CCCO)CCCCCCCCC1(CCCO)CCCO,31.4%
2,CC(C)(C)C(=O)CC(=O)C(F)(F)C(F)(F)C(F)(F)F.CC(C)(C)C(=O)CC(=O)C(F)(F)C(F)(F)C(F)(F)F.CC(C)(C)C(=O)CC(=O)C(F)(F)C(F)(F)C(F)(F)F.[Er],92.5% (active)
3,CCCCC(CC)COC(=O)c1cc2ccccc2oc1=O (stereo not given),70.8% (active)
4,Nc1ccc(-c2nc3ccccc3s2)cc1I,84.3% (active)
5,CN1CCC(CCC(=O)OC(C)(C)C)(CN2c3ccccc3Sc3ccccc32)C1 (stereo not given),99.5% (active)
6,COc1cc(C(=O)C=[N+]=[N-])c([N+](=O)[O-])c(OC)c1OC,63.2%
7,COc1ccc(-n2cc(-c3ccc(Cl)cc3)c3c(N)ncnc32)cc1,95.6% (active)
8,COc1ccccc1/C=C1\SC(=S)N(/C=C2\C(=O)Oc3ccccc3C2=O)C1=O,30.9%
9,F[Si](c1ccccc1)(c1ccccc1)c1ccccc1,62%
10,Cc1c2ccnc(-c3ccc(F)cc3)c2cc2c1[nH]c1ccccc12,-0.35%
11,CCN(CC)CCNc1c(OC)cc(C)c2sc3ccccc3c(=O)c12,81.2% (active)
12,O=c1cccc(C2CCc3cc(O)ccc3C2)[nH]1 (stereo not given),-2.85%
13,O/N=C1\c2ccccc2-c2ccc(Cl)cc21,60.5%
14,CCCCN(CCCC)CC(O)c1cc(-c2ccc(Cl)cc2)nc2c(Cl)cccc12 (stereo not given),99% (active)
15,CN(C)c1ccc(-c2c(C#N)c(S)n(NS(=O)(=O)c3ccccc3)c(=O)c2C#N)cc1,35.4%
16,Clc1ccc2ns[s+]c2c1,73.7% (active)
17,COc1ccc2c(c1)CC/C(=C\c1ccc(OCCN(C)C)cc1)C2=O,40.2%
18,CCCCOC(=O)c1cnc[nH]c1=O,0.5%
19,COC(=O)c1c(C)cccc1C1CN=NC12Cc1ccc(C)c(C)c1C2=O (stereo not given),61%
20,CC1CCN(CCOC(=O)C(c2ccccc2)C2C=CCCC2)C1 (stereo not given),62.9%

row,SMILES,growth inhibition
1,CNCC(OB(c1ccccc1)c1ccccc1)c1ccccc1 (stereo not given),-22.9%
2,O=C1CCC(Cc2ccc(C(F)(F)F)cc2)C(=O)N1 (stereo not given),1.65%
3,CC(C)(Br)C(Br)C(=O)C(Br)C(C)(C)Br (stereo not given),52.2%
4,CCCCCCCCN(CCCCCCCC)CC(O)c1cc2c(c3ccccc13)CCCC2 (stereo not given),99.2% (active)
5,Brc1ccc(CCNCCN2CCCCC2)cc1,50.9%
6,CC(C)=NNc1ncnc2nc[nH]c12,12.5%
7,CC1=C/C(=C\c2ccc([N+](=O)[O-])o2)C(=O)O1,99.3% (active)
8,CCOC(=O)C(=O)Nc1nc2c(s1)C(=O)c1ccccc1C2=O,98.5% (active)
9,CC1CC2(C)ON=C(c3ccccc3)N2c2ccccc2S1 (stereo not given),87.7% (active)
10,N#CC(CC(Br)CBr)(c1ccccc1)c1ccccc1 (stereo not given),45.9%
11,Oc1ccc(-c2ccccc2)cc1Cl,99.2% (active)
12,C=CCSc1nc2ccccc2c(=O)n1Cc1ccco1,-7.25%
13,CCOC(=O)c1ccc(O)c(OC)c1,2%
14,O=C(COc1ccc2ccccc2c1)NC1c2ccccc2Oc2ccccc21,74.2% (active)
15,O=S(=O)(c1ccccc1)n1cc(C[P+](c2ccccc2)(c2ccccc2)c2ccccc2)c2ccccc21,99.3% (active)
16,CC/C(=N\O)c1ccc2cc(Br)c3ccccc3c2c1,98.7% (active)
17,CCOC(=O)C(C)(C)Oc1ccc2c(=O)cc(-c3ccccc3)oc2c1,85.5% (active)
18,CC(O)c1c2ccccc2cc2ccccc12 (stereo not given),84.4% (active)
19,CC(=O)OC1CCC2(C)C(CCC3C4=CCC(C5COC(=O)C5)C4(C)CCC32)C1 (stereo not given),77.2% (active)
20,NC(C(=O)O)C1=CCCCCC1 (stereo not given),49.5%

# Experiment: NCI Yeast Anticancer Drug Screen. Data for the mec2-1 strain (AID 157)
# Settings: S. cerevisiae mec2-1 strain, at 5.0 µM (retest, dose inferred, filed as 0.5), stronger effect = higher value
# In short: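 Growth inhibition is read against vehicle-treated controls after compound exposure of the mec2-1 yeast strain, which is defective in DNA damage repair or cell cycle control.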
row,SMILES,growth inhibition
1,O=C1C(=O)C(CCCO)(CCCO)CCCCCCCCC1(CCCO)CCCO,5%
2,CC(C)(C)C(=O)CC(=O)C(F)(F)C(F)(F)C(F)(F)F.CC(C)(C)C(=O)CC(=O)C(F)(F)C(F)(F)C(F)(F)F.CC(C)(C)C(=O)CC(=O)C(F)(F)C(F)(F)C(F)(F)F.[Er],65%
3,CCCCC(CC)COC(=O)c1cc2ccccc2oc1=O (stereo not given),1%
4,Nc1ccc(-c2nc3ccccc3s2)cc1I,20%
5,CN1CCC(CCC(=O)OC(C)(C)C)(CN2c3ccccc3Sc3ccccc32)C1 (stereo not given),-14%
6,COc1cc(C(=O)C=[N+]=[N-])c([N+](=O)[O-])c(OC)c1OC,22%
7,COc1ccc(-n2cc(-c3ccc(Cl)cc3)c3c(N)ncnc32)cc1,23%
8,COc1ccccc1/C=C1\SC(=S)N(/C=C2\C(=O)Oc3ccccc3C2=O)C1=O,-3%
9,F[Si](c1ccccc1)(c1ccccc1)c1ccccc1,3%
10,Cc1c2ccnc(-c3ccc(F)cc3)c2cc2c1[nH]c1ccccc12,-14%
11,CCN(CC)CCNc1c(OC)cc(C)c2sc3ccccc3c(=O)c12,6%
12,O=c1cccc(C2CCc3cc(O)ccc3C2)[nH]1 (stereo not given),3%
13,O/N=C1\c2ccccc2-c2ccc(Cl)cc21,-5%
14,CCCCN(CCCC)CC(O)c1cc(-c2ccc(Cl)cc2)nc2c(Cl)cccc12 (stereo not given),-2%
15,CN(C)c1ccc(-c2c(C#N)c(S)n(NS(=O)(=O)c3ccccc3)c(=O)c2C#N)cc1,31%
16,Clc1ccc2ns[s+]c2c1,13%
17,COc1ccc2c(c1)CC/C(=C\c1ccc(OCCN(C)C)cc1)C2=O,2%
18,CCCCOC(=O)c1cnc[nH]c1=O,2%
19,COC(=O)c1c(C)cccc1C1CN=NC12Cc1ccc(C)c(C)c1C2=O (stereo not given),0%
20,CC1CCN(CCOC(=O)C(c2ccccc2)C2C=CCCC2)C1 (stereo not given),3%

row,SMILES,growth inhibition
1,CNCC(OB(c1ccccc1)c1ccccc1)c1ccccc1 (stereo not given),12%
2,O=C1CCC(Cc2ccc(C(F)(F)F)cc2)C(=O)N1 (stereo not given),-1%
3,CC(C)(Br)C(Br)C(=O)C(Br)C(C)(C)Br (stereo not given),-2%
4,CCCCCCCCN(CCCCCCCC)CC(O)c1cc2c(c3ccccc13)CCCC2 (stereo not given),8%
5,Brc1ccc(CCNCCN2CCCCC2)cc1,25%
6,CC(C)=NNc1ncnc2nc[nH]c12,-1%
7,CC1=C/C(=C\c2ccc([N+](=O)[O-])o2)C(=O)O1,86% (active)
8,CCOC(=O)C(=O)Nc1nc2c(s1)C(=O)c1ccccc1C2=O,18%
9,CC1CC2(C)ON=C(c3ccccc3)N2c2ccccc2S1 (stereo not given),-4%
10,N#CC(CC(Br)CBr)(c1ccccc1)c1ccccc1 (stereo not given),8%
11,Oc1ccc(-c2ccccc2)cc1Cl,-12%
12,C=CCSc1nc2ccccc2c(=O)n1Cc1ccco1,25%
13,CCOC(=O)c1ccc(O)c(OC)c1,7%
14,O=C(COc1ccc2ccccc2c1)NC1c2ccccc2Oc2ccccc21,91% (active)
15,O=S(=O)(c1ccccc1)n1cc(C[P+](c2ccccc2)(c2ccccc2)c2ccccc2)c2ccccc21,-1%
16,CC/C(=N\O)c1ccc2cc(Br)c3ccccc3c2c1,-2%
17,CCOC(=O)C(C)(C)Oc1ccc2c(=O)cc(-c3ccccc3)oc2c1,-28%
18,CC(O)c1c2ccccc2cc2ccccc12 (stereo not given),-7%
19,CC(=O)OC1CCC2(C)C(CCC3C4=CCC(C5COC(=O)C5)C4(C)CCC32)C1 (stereo not given),17%
20,NC(C(=O)O)C1=CCCCCC1 (stereo not given),20%

# Source: PubChem BioAssay (NCI)
